Screening results: PubChem BioAssay, National Center for Advancing Translational Sciences (NCATS)
This is a sample that favours compounds with a hit; in the whole collection about 11% have one here.
IMPase Li cell = qHTS Assay for Identifying the Cell-Membrane Permeable IMPase Inhibitors: Potentiation with Lithium; CHO-M1 cells, IP1 TR-FRET (IP-One), carbachol + lithium; Potency, µM (doses to about 59.4 µM), without a hit: at the highest dose activity, negative = IMPase inhibition, hits mostly inhibitors; hit rate 0.35% among 210,000; active = well fitted curve in the direction sought with a large enough effect; inconclusive = small, poorly fitted or top-dose-only effect, or another doubt; inactive = no such curve, though single readings can be large; an effect the other way counts as inactive or inconclusive;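 note: IP1 builds up when IMPase is blocked and the TR-FRET signal falls; potency is the fitted concentration of half-maximal effect; plate controls were basal vehicle for no effect and high inhibitor control for full effect; nearly all actives have a fitted effect of over 50% in size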
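Concentration–response in CHO-M1 cells, lithium-potentiated; 30 min at 37C. IP1 detected by competitive TR-FRET after 10 min lysis at RT. Hill-fitted AC50.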
HPGD inh = qHTS Assay for Inhibitors of HPGD (15-Hydroxyprostaglandin Dehydrogenase); purified HPGD, NADH fluorescence kinetic, PGE2 substrate; Potency, µM, without a hit: at the top dose activity change, negative = inhibition, usual class: inhibitors; hit rate 4.3% among 150,000; AID 894, 2007; note: potency is the fitted concentration of half-maximal effect
Target sequence (P15428 whole entry, looked up): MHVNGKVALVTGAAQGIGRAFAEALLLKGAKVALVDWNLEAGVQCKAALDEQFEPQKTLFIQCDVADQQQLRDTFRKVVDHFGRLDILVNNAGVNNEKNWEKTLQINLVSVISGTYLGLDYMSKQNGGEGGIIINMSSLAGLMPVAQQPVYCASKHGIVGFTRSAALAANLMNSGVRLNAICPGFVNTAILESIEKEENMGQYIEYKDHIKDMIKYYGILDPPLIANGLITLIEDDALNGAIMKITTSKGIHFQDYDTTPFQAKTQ
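20 nM HPGD preincubated 15 min at room temperature with compound in 50 mM Tris-HCl pH 8, 0.01% Tween 20. Started with 1 mM NAD+ and 30 uM prostaglandin E2; NADH fluorescence (360/450 nm) read 5 times over 30-s intervals, last minus first.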
ALDH1A1 block = qHTS Assay for Inhibitors of Aldehyde Dehydrogenase 1 (ALDH1A1); Aldehyde dehydrogenase 1A1 (Homo sapiens), P00352; Purified ALDH1A1, NADH fluorescence, propionaldehyde substrate; Potency, µM (series often up to 75.3 µM), for the others: at the highest dose activity, negative = inhibition, actives largely listed as inhibitors; hit rate 7.3% among 220,000;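 note: potency is the fitted concentration of half-maximal effect; plate controls were no enzyme wells and a reference inhibitor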
ALOX12 inhib = qHTS Assay for Inhibitors of 12-hLO (12-human lipoxygenase). hit rate 0.12% among 150,000. purified 12-hLO, xylenol orange hydroperoxide absorbance. Potency, µM (series often up to 57.1 µM), without a hit: at the top dose activity change, negative = inhibition, usual class: inhibitors; active = well fitted curve in the direction sought with a large enough effect; inconclusive = small, poorly fitted or top-dose-only effect, or another doubt; inactive = no such curve, though single readings can be large; an effect the other way counts as inactive or inconclusive; note: potency is the fitted concentration of half-maximal effect; nearly all actives have a fitted effect of over 55% in size
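150 nM 12hLO, 25 mM Hepes pH 7.0 + 0.01% Triton X-100; cpd preinc 15 min RT; 40 uM arachidonic acid, 30 min RT; Fe-XO 30 min; A573/A405 ratio as read-out.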
IMPase cell inh = qHTS Assay for Identifying the Cell-Membrane Permeable IMPase Inhibitors; Inositol monophosphatase 1 (Rattus norvegicus), P97697; inhibition (IP1 accumulation), % at 46.1 µM; CHO-M1 cells, IP1 accumulation, HTRF TR-FRET ratio; 120,000 tested, under 10 active; active = well fitted curve in the direction sought with a large enough effect in the signal ratio, not every such curve was filed as active; inconclusive = small, poorly fitted or top-dose-only effect, or a change in a side signal; inactive = no such curve, though single readings can be large or run the other way; the % refers to the signal ratio;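 note: cells stimulated with carbachol in lithium chloride buffer; plate controls were DMSO basal wells for no effect and reference inhibitor wells for full effect; higher means more IMPase inhibition seen as more IP1 and lower FRET ratio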
Target sequence (P97697 whole entry, looked up): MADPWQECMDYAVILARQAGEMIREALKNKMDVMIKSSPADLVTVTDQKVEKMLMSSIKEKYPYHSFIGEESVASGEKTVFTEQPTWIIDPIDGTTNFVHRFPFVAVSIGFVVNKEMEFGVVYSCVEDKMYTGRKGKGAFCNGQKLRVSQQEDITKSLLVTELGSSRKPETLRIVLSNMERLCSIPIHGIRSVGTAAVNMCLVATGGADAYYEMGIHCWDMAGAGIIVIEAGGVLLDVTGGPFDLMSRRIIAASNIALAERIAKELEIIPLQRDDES
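The IP-One HTRF competitive assay in carbachol-stimulated CHO-M1 cells quantifies cellular IP1. Compounds spanned up to 46 uM final, and activity is expressed as AC50 from concentration-response fits of the ratio and donor data.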
PNC inhibitor = High Content Assay for Compounds that inhibit the Assembly of the Perinucleolar Compartment. PC3M PTB-GFP, PNC prevalence imaging, 16 h; hits give low values. activity change (PNC), negative = inhibition, % at 10 µM. hit rate 3.1% among 140,000. AID 2417, 2010;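 active = readout at or below -70, meaning at least 70% loss of cells showing the perinucleolar compartment, a nuclear body marking cancer cells; inconclusive = readout between -30 and a set limit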;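 note: plate controls were DMSO wells for no effect and camptothecin positive control wells for full effect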
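Read-out is percentage of cells bearing a perinucleolar compartment, from automated 20x imaging of fixed, Hoechst-stained PC3M PTB-GFP cells. Cells were seeded 4 h, then exposed 16 h to compound (23 nl of library stock) in duplicate plates.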
Active calls of the source: *; u = inconclusive; x = not tested or not shown; [ ] = remark or other dose. Unless noted, calls come from the whole dose curve; as a rule, active = well fitted inhibition curve with a large enough effect (not every such curve was filed as active); inconclusive = small, poorly fitted or top-dose-only effect, or another doubt; inactive = no such curve, though single readings can be large or run the other way. Unless noted, % is set by controls: 0 for no effect and ±100 for the full control effect.

SMILES | IMPase Li cell | HPGD inh | ALDH1A1 block | ALOX12 inhib | IMPase cell inh | PNC inhibitor
O=C(Cn1c(=O)n(Cc2ccco2)c(=O)c2c3c(sc21)CCCCC3)c1ccccc1 | -10%[38.3 µM] | -17% | u | -9% | 2 | 9
Cc1ccc2cc3cc(C(=O)N(CC(=O)NC4CCCC4)c4cccc(C)c4C)sc3nc2c1 | -1%[38.3 µM] | u | 8% | -1% | 5 | -106*
Cc1ccccc1-n1c(SCC(=O)NCc2cccs2)nc2ccccc2c1=O | 9% | u | u | -1% | 9 | 12
CCN(CC)CCCNC(=O)CN1C(=O)CSc2ccc(S(=O)(=O)N3CCOCC3)cc21 | -1% | -1% | 10% | 1% | x | -113*
O=C(Nc1ccccc1)c1cc(S(=O)(=O)N2CCSCC2)ccc1Cl | 5% | -2% | -12% | 1% | x | u
Cc1ccc(-c2csc(NC(=O)CN3C(=O)CCC3=O)n2)cc1 | 5% | x | 10% | x | x | x
COCC(=O)Nc1c(I)c(C(=O)NC[C@@H](O)CO)c(I)c(C(=O)N(C)C[C@@H](O)CO)c1I | -7% | -5% | 4%[20.9 µM] | -3%[25.6 µM] | -1[20.6 µM] | x
N[C@@H](C(=O)O)c1ccc(C(=O)O)c(C(=O)O)c1 | -6% | 0% | 16% | 3% | 6 | x
Cc1ccc(C2CC2C(=O)NNC(=S)Nc2cccc(C)c2)cc1 (stereo unspecified) | -4% | -25% | 18µM* | u | -1 | u
COc1ccc(Cl)cc1NC(=O)CN1CCc2ccccc21 | x | x | 7.9µM* | x | x | x
COc1ccc(N(C(=O)c2ccccc2C)S(=O)(=O)c2ccc(C)cc2)cc1 | x | x | x | x | -1 | x
CCC(C(=O)O)N1C(=O)/C(=C/c2cccn2C)SC1=S (stereo unspecified) | -11% | u | -1% | -15% | x | 7
Cc1cccc(C)c1OCC(=O)N1CC2(C)CC1CC(C)(C)C2 (stereo unspecified) | -7%[38.3 µM] | -8% | 1% | 2% | 1 | 21
COc1ccc(NC(=O)CSc2nc(-c3ccco3)cc(C(F)(F)F)n2)cc1Cl | x | x | x | x | -1 | x
CC(C(=O)Nc1cc([N+](=O)[O-])ccc1Cl)N1CCN(c2ccc(O)cc2)CC1 (stereo unspecified) | 14% | -5% | 7.1µM* | -5% | 1 | -85*
CCOC(=O)N1CCN(C(=O)COc2cccc3c2CCN(Cc2ccccc2C)C3=O)CC1 | 15% | 1% | 25µM* | 2% | x | u
Cc1cccc(/C(N)=N/OC(=O)C23CC4CC(CC(C4)C2)C3)c1 | -4% | -20% | -3% | -1% | x | -114*
COc1cccc(/C=N/Nc2cc(-n3nc(C)cc3-c3ccccc3)ncn2)c1O | 13% | -11% | 18% | 0% | x | -100*
O=C(c1ccccc1[N+](=O)[O-])N1CCc2ccccc2C1 | 2% | 13µM* | 2% | 4% | x | 5
CCOC(=O)c1nn(-c2cccc(C)c2)c2nc(-c3ccccc3)c(C#N)c(=O)n12 | 4µM* | u | u | -12% | u | -117*
CCn1c(SCC(=O)Nc2sc3c(c2C#N)CCC(C(C)(C)C)C3)nnc1-c1ccco1 (stereo unspecified) | -2%[38.3 µM] | -23% | 40µM* | 3% | 3 | 24
NC(=O)C1CCN(C(=O)CN2CCCc3ccccc32)CC1 | 23%[38.3 µM] | u | 20µM* | -1% | 8 | -2
COc1ccc(OC)c(-n2c(-c3cnccn3)n[nH]c2=S)c1 | 15%[38.3 µM] | -13% | u | 0% | -13 | 1
COc1ccc(C(=O)CN2CCN(S(=O)(=O)c3cccc([N+](=O)[O-])c3)CC2)cc1 | 8% | -13% | 10µM* | -5% | 11 | -16
Cc1cccc2cc3c(nc12)SC(=NCC1CCCO1)N(Cc1ccco1)C3 (stereo unspecified) | x | x | 4.5µM* | -27% | 6 | -27
O=C(Nc1ccc(CN2CCOCC2)cc1)c1ccc(N2CCCC2)c([N+](=O)[O-])c1 | 7% | x | 11µM* | x | x | x
Cc1ccc(S(=O)(=O)N2CCOCC2)cc1C(=O)Nc1cccc(S(=O)(=O)N2CCCC2)c1 | 16% | x | u | x | x | x
